From PubChem BioAssay (NCI) come the findings set out here.

The panel holds about 83,000 compounds, 20% with a hit somewhere; the sample as a whole holds those more often.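 Assay: single dose, 48 h. Readout: percent growth (0 = no net growth; negative = cell death). Active: <10.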 Unmarked numbers belong to inactive results. Activity calls are given as the source filed them.

Among the test systems are NCI-H226 lung; NCI-H322M lung; HOP-62 NSCLC; NCI-H460 lung; HOP-92 NSCLC; NCI-H522 lung; A549/ATCC NSCLC; 786-0 renal; COLO 205 colon; DU-145 prostate; K-562 leukemia; MALME-3M melanoma; MDA-MB-231 breast; RXF 393 renal; SF-268 CNS; SF-295 CNS; SF-539 CNS; UACC-257 melanoma; M14 melanoma.
What all share (test): NCI-60 one-dose screen, 48 h (100 = growth as untreated, 0 = no growth, -100 = all killed)
Details in all cases: 10 µM unless noted

Turning to `COP(=O)(OC)/C(=N\NS(=O)(=O)c1ccc(C)cc1)c1ccccc1`, the growth in the assay on NCI-H226 lung is 89.2%; in the assay on NCI-H322M lung, 102%; in the assay on HOP-62 NSCLC, 95.5%; with NCI-H460 lung, 101%; in the assay with HOP-92 NSCLC, 106%; in the assay on NCI-H522 lung it was 126%. Besides, the growth in the assay on A549/ATCC NSCLC is 104%; in the assay on 786-0 renal, 94.7%; in the assay on COLO 205 colon, 109%; with DU-145 prostate, 106%; in the assay on K-562 leukemia, 120%; in the assay on MALME-3M melanoma, 104%. The growth with MDA-MB-231 breast is 119%; in the assay with RXF 393 renal, 76.6%; with SF-268 CNS, 119%; in the assay with SF-295 CNS, 117%; with SF-539 CNS, 95%; in the assay on UACC-257 melanoma, 112%. Also, the growth with M14 melanoma was 93.3%.
With `NC(=N\N=C/c1ccc(O)cc1)/C(N)=N\N=C/c1ccc(O)cc1`, the growth with NCI-H226 lung is 101%; with NCI-H322M lung, 77.5%; with HOP-62 NSCLC it was 79.3%; in the assay on NCI-H460 lung, 35.9%; with HOP-92 NSCLC, 79%; with NCI-H522 lung it was 31.4%. In addition, the growth in the assay on A549/ATCC NSCLC was 52.5%; with 786-0 renal it was 52.6%; with COLO 205 colon, 124%; with DU-145 prostate, 63%; in the assay on K-562 leukemia it was 23.7%; in the assay with MALME-3M melanoma it was 65.3%. For the same molecule, the growth is 64.8% with MDA-MB-231 breast; 105% with RXF 393 renal; 58.4% with SF-268 CNS; 29.2% in the assay with SF-295 CNS; 85.4% with UACC-257 melanoma; 39.5% in the assay with M14 melanoma.
Turning to `COc1cc(-c2nn(-c3cccc(NC(=O)Nc4cccc(C(F)(F)F)c4)c3)cc2-c2ccncc2)ccc1Cl`, the growth in the assay on NCI-H226 lung is 4.3% (active); with NCI-H322M lung, 21.7%; with HOP-62 NSCLC, -29.8% (active); in the assay on NCI-H460 lung it was -7.91% (active); in the assay on HOP-92 NSCLC it was -33.6% (active); in the assay with NCI-H522 lung, -30.8% (active). Besides, the growth with 786-0 renal was -15% (active); in the assay on COLO 205 colon, -88.9% (active); in the assay on DU-145 prostate, 9.75% (active); in the assay with K-562 leukemia it was 1.6% (active); in the assay on MALME-3M melanoma it was -32.1% (active); with MDA-MB-231 breast, -28.8% (active). Further, the growth in the assay on RXF 393 renal is -69.8% (active); in the assay on SF-268 CNS, 2.35% (active); in the assay with SF-539 CNS it was -34.2% (active); with UACC-257 melanoma it was -52.9% (active); in the assay on M14 melanoma it was -61.5% (active).
Regarding `O=C1c2c(c3c4ccccc4n(CCCCCCBr)c3c3[nH]c4ccccc4c23)C(=O)N1O`, the growth with NCI-H226 lung is 70.5%; in the assay on NCI-H322M lung, 14.8%; with HOP-62 NSCLC it was 8.33% (active); with NCI-H460 lung it was 5.88% (active); in the assay with HOP-92 NSCLC, -13.6% (active); in the assay on NCI-H522 lung it was -7.94% (active). In addition, the growth with A549/ATCC NSCLC is 6.36% (active); in the assay with 786-0 renal it was 17.3%; in the assay on COLO 205 colon, 62.4%; in the assay with DU-145 prostate, 22.6%; in the assay with K-562 leukemia, 8.97% (active); in the assay on MALME-3M melanoma it was -20% (active). The growth in the assay with MDA-MB-231 breast was -13.8% (active); with RXF 393 renal, 29.1%; in the assay with SF-268 CNS, 24.7%; with SF-295 CNS, 4.87% (active); in the assay on SF-539 CNS, -6% (active); with M14 melanoma, 15.5%.
As to `COc1ccc(/C=C2\N=C(c3ccccc3)N(C(=O)c3ccccc3O)NC2=O)cc1`, the growth in the assay with NCI-H226 lung is 101%; with NCI-H322M lung, 105%; in the assay on HOP-62 NSCLC, 99.1%; in the assay on NCI-H460 lung, 98.7%; in the assay with HOP-92 NSCLC, 75.5%; in the assay on NCI-H522 lung, 100%. The growth in the assay on A549/ATCC NSCLC is 97.3%; with 786-0 renal, 89.8%; in the assay on COLO 205 colon, 112%; in the assay with DU-145 prostate, 110%; with K-562 leukemia it was 86.5%; in the assay on MALME-3M melanoma it was 89.9%. Moreover, the growth is 84.6% with MDA-MB-231 breast; 105% in the assay on RXF 393 renal; 108% with SF-268 CNS; 92.9% in the assay with SF-295 CNS; 95.3% in the assay with SF-539 CNS; 110% in the assay on UACC-257 melanoma. In addition, the growth with M14 melanoma is 98.8%.
Turning to `COc1ccc2c(c1)[nH]c(=O)c1c3cc(OC)ccc3cn21`, the growth is 30.1% in the assay with NCI-H226 lung; 33.6% in the assay on NCI-H322M lung; 20% in the assay with HOP-62 NSCLC; -33% (active) in the assay with NCI-H460 lung; 45.1% in the assay with HOP-92 NSCLC; 13% in the assay with NCI-H522 lung. For the same molecule, the growth with A549/ATCC NSCLC is -2.59% (active); in the assay on 786-0 renal, 28.7%; in the assay with COLO 205 colon it was -14.1% (active); with DU-145 prostate, 0.89% (active); in the assay on K-562 leukemia it was 25.6%; with MALME-3M melanoma, 60.4%. Besides, the growth in the assay with MDA-MB-231 breast is 0.629% (active); with RXF 393 renal, -39.9% (active); with SF-268 CNS, -3.31% (active); in the assay on SF-295 CNS, -18% (active); with SF-539 CNS, 7.14% (active); in the assay with UACC-257 melanoma, 72.5%. Also, in the assay on M14 melanoma, the growth is 25.4%.
Turning to `CC12CCC3C4(C)COC(c5ccccc5Cl)OC4CCC3(C)C1CC(C1=CCOC1=O)O2` (stereo not drawn), the growth is 59.5% in the assay with NCI-H226 lung; 90.2% in the assay with NCI-H322M lung; 78.3% in the assay on HOP-62 NSCLC; 44.1% in the assay on NCI-H460 lung; 85.7% in the assay on HOP-92 NSCLC; 59.4% in the assay on NCI-H522 lung. The growth in the assay on A549/ATCC NSCLC was 64.1%; in the assay on 786-0 renal, -89.9% (active); in the assay on COLO 205 colon, 45%; in the assay with DU-145 prostate, 83.9%; in the assay on K-562 leukemia, 23.9%; with MALME-3M melanoma, 90.6%. Besides, the growth in the assay with MDA-MB-231 breast was 71.7%; in the assay with RXF 393 renal, 80.4%; with SF-268 CNS, 70.1%; in the assay with SF-295 CNS, 64.3%; in the assay with SF-539 CNS it was 84.7%; in the assay on UACC-257 melanoma, 49.3%. In addition, in the assay on M14 melanoma, the growth was 65.9%.
With `CCOC(=O)c1cn2c3c(cccc3c1=O)C(=O)/C(=C/c1cccc(Cl)c1Cl)C2`, the growth in the assay on NCI-H226 lung was 83%; with NCI-H322M lung it was 97.4%; with HOP-62 NSCLC it was 81.8%; in the assay with NCI-H460 lung, 107%; with HOP-92 NSCLC, 63.8%; with NCI-H522 lung, 73.1%. Moreover, the growth in the assay with A549/ATCC NSCLC was 98.2%; in the assay with 786-0 renal, 90.6%; in the assay with COLO 205 colon, 117%; in the assay on DU-145 prostate, 106%; with K-562 leukemia, 91%; in the assay with MALME-3M melanoma it was 116%. Moreover, the growth is 89.5% with MDA-MB-231 breast; 87% in the assay with RXF 393 renal; 87.9% with SF-268 CNS; 95.8% in the assay on SF-295 CNS; 101% with SF-539 CNS; 87.5% in the assay with UACC-257 melanoma. Also, in the assay on M14 melanoma, the growth was 98.7%.
